# Whole data set: some 33,000 sequences, median “E-score (-0.5 to 0.5)” near -0.011, cut for the highest 2% near 0.28. Many of the other results were omitted from the sample, so the highest values are more common in it than they were.
# Biological target: T1, Gcr1 (UniProt P07261)
# T1 sequence: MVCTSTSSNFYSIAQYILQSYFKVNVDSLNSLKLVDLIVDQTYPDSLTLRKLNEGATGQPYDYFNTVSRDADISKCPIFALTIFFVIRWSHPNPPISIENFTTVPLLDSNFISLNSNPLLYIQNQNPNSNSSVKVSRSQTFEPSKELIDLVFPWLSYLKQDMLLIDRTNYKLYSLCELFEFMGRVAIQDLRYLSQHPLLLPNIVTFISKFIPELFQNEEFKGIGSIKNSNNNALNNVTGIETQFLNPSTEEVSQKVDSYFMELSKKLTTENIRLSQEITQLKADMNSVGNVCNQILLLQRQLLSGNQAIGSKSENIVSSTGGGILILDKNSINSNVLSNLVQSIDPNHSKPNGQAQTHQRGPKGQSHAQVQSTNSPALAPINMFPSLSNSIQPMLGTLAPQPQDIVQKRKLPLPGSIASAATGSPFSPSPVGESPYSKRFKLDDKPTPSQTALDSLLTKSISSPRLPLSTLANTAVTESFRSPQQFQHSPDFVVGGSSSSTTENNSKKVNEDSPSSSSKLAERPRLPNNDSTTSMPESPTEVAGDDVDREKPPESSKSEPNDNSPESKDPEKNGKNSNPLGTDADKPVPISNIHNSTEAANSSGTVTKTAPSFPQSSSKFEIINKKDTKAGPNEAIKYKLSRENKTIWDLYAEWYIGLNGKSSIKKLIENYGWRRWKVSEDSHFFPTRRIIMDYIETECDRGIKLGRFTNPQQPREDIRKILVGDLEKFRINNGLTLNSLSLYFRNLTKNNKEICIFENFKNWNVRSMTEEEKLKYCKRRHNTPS
# Test: PBM E-score (8-mer binding enrichment) (E-score (-0.5 to 0.5)); higher = stronger / more preferred TF binding
# Settings: protein concentration: 100 nM; construct: GST-full length
# Procedure, shortened: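 PURExpress in vitro transcription/translation supplied GST-tagged yeast transcription factors, either full-length or DNA-binding domain. Applied at about 100-200 nM to universal all-10-mer Agilent arrays double-stranded by primer extension, the bound protein was detected with fluorescent anti-GST. E-scores, modified Wilcoxon-Mann-Whitney statistics, were given by the Universal PBM Analysis Suite to ungapped eight-base words pooled with their reverse complements after masliner normalisation.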
row,Sequence,PBM E-score
1,CCCTGTAG,0.107
2,ACGGTTGC,-0.264
3,AGAGGAAC,0.177
4,AGTGCCGA,-0.0356
5,ACTGGATC,0.316
6,AAGACGCC,0.349
7,CCTTTCAG,-0.117
8,ACTAAATC,0.0396
9,CTCCACTA,0.215
10,GCATCCAC,0.452
11,CGGGCTTA,0.00411
12,GATTAGGC,-0.0727
13,GGACAACA,-0.253
14,GGCACCCA,0.381
15,CCACTAGA,0.235
16,ATGGTTCC,0.0654
17,AACCCTGT,-0.0296
18,AGTCTTCG,-0.124
19,CCGCATCC,0.31
20,CGGAATAA,-0.168
21,CTTCCAGC,0.123
22,AGCCACTG,0.11

row,Sequence,PBM E-score
1,ACAGGAAT,0.307
2,AAAACTGG,0.254
3,AGATGCCA,0.385
4,GATGCCCA,0.378
5,AAAGCTAC,-0.0941
6,CGACCGAC,0.0935
7,CCCGGGGC,0.0219
8,ACGCTGCG,0.086
9,GACGCCCA,0.427
10,AAAATGGA,0.142
11,ATGGGGTA,-0.128
12,ATGCTGGA,0.0516
13,GAGCATAC,-0.155
14,GGATGCCC,0.464
15,CTCGGGGC,-0.101
16,GCTTACCA,-0.193
17,GATGCGGC,0.299
18,CGGCCCCC,0.0724
19,AAGGAATC,0.26
20,ATTAGGCC,-0.116
21,CAGCTGCG,0.061
22,ACTGGAAG,0.463

row,Sequence,PBM E-score
1,GATGGAAA,0.029
2,CTCCAGAA,0.0346
3,ATCCACGA,0.0269
4,GCATCCCC,0.351
5,AGGCTCGC,-0.213
6,ACTGGACT,0.134
7,TTGAAAAA,0.0707
8,CGCCAAAG,0.0195
9,CGAGTCCA,-0.051
10,GGAGCCAA,0.33
11,GCCTTCAC,-0.0793
12,ATTCATAA,-0.0219
13,AACCAAGG,-0.00121
14,CGGGGCCC,0.219
15,ATTTTAGC,0.0912
16,CATTCCCA,0.103
17,CATACTTA,0.0988
18,AGGCAGCC,0.382
19,GAGGATGC,0.423
20,CGATGCCA,0.156
21,CCGAATCC,0.133
22,AGGGAATA,0.0244

row,Sequence,PBM E-score
1,CCGATACA,0.0692
2,CACGCCTC,-0.0746
3,CGGCACCA,0.245
4,ACTGCCAT,0.0395
5,CGTGGATC,0.00349
6,ATTACAGA,0.053
7,GACAGGAA,0.316
8,CGAATCTA,0.122
9,AGGGAACC,0.203
10,ATAAGAAG,0.381
11,CCTGTAGA,0.283
12,CCCGGGAC,0.21
13,ACCGCTTG,-0.0218
14,CAGGGACC,0.0209
15,CCAAAGGC,-0.185
16,GCAGGAAC,-0.0184
17,CCGGAGAA,-0.189
18,CAGGATCC,0.345
19,ATTTTACG,0.337
20,ACAGTGGC,0.00948
21,CTAGACGC,0.0428
22,CGAGGGTC,-0.166
